Measurements as given in PubChem BioAssay (EPA / NIEHS).
Active and inactive are the calls of the source. The calls were made as follows: active = hit-call score of the fitted dose curve at least 0.9, where 1 is the maximum; inactive = score below 0.9.

Tests used:
[1] = ATG_CRE_CIS: Attagene CIS-FACTORIAL HepG2 Assay for human cAMP Responsive Element (CRE) binding protein 3 (AID 2282926); conditions: HepG2 CRE cis-reporter, Attagene multiplexed mRNA; actives raise or lower the signal
In short: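 HepG2 cells transiently transfected with a multiplexed reporter library (CRE-driven unit among them) were dosed for 24 h. Reporter mRNA was quantified by RT-PCR, fluorescent labelling, HpaI digestion and capillary electrophoresis, with bidirectional fitting against DMSO baseline.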

[2] = ATG_DR4_LXR_CIS: Attagene CIS-FACTORIAL HepG2 Assay for human Liver X Receptor (LXR), DR4 submotif (AID 2282929); conditions: HepG2 Attagene DR4 cis-reporter, mRNA transcription; actives raise or lower the signal
In short: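 Transiently transfected HepG2 liver cells; cis-regulated reporters; 24 h dosing. RT-PCR plus CE read-out of reporter mRNA. DMSO baseline, bidirectional curve fitting.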

[3] = ATG_AP_2_CIS: Attagene CIS-FACTORIAL HepG2 Assay for human Activator Protein 2 (AP-2) (AID 2282932); conditions: HepG2 AP-2 cis-reporter, Attagene transcription factor profiling; actives raise or lower the signal
In short: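 Step one: transient transfection of HepG2 with reporter transcription units. Step two: 24 h chemical exposure. Step three: RNA extraction, RT-PCR, labelled fragment analysis by capillary electrophoresis; DMSO serves as baseline.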

[4] = ATG_BRE_CIS: Attagene CIS-FACTORIAL HepG2 Assay for human Bone Morphogenetic Protein (BMP) Response Element (BRE) (AID 2282933); conditions: HepG2 BMP response element reporter, Attagene transcription factor profiling; actives raise or lower the signal
In short: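 Endogenous transcription factor activity read in transiently transfected HepG2 cells after 24 h chemical exposure. Bidirectional curve fitting against DMSO; readout is reporter transcript level by RT-PCR with capillary electrophoresis of labelled products.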

[5] = target: Transcription factor E2F1 (Homo sapiens) (UniProt Q01094); experiment: ATG_E2F_CIS: Attagene CIS-FACTORIAL HepG2 Assay for human E2F Transcription Factor 1 (AID 2282935); conditions: HepG2 Attagene cis-reporter, E2F reporter RNA transcripts; actives raise or lower the signal
Transcription factor E2F1 (Homo sapiens), sequence (Q01094 whole entry, looked up): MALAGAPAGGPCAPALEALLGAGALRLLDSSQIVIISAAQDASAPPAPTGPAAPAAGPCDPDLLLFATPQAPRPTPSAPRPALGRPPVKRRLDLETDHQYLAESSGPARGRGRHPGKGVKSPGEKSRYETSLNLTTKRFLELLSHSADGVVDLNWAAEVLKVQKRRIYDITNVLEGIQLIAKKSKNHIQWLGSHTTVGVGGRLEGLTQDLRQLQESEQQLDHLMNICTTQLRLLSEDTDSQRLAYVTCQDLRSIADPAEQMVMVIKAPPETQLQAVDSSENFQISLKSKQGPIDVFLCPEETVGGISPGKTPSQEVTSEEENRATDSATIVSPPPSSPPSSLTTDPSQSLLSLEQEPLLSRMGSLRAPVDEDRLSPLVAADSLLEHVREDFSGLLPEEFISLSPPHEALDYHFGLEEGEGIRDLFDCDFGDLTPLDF
In short: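 Total RNA from 24 h-treated, reporter-transfected HepG2 cells undergoes DNase I treatment, oligo(dT) reverse transcription, PCR and 6-FAM primer extension before capillary electrophoresis.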

[6] = ATG_E_Box_CIS: Attagene CIS-FACTORIAL HepG2 Assay for human Enhancer Box (E-box) (AID 2282936); conditions: HepG2 E-box cis-reporter transcription, actives raise or lower the signal
In short: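 DMSO served as negative control and baseline for bidirectional fitting. Human hepatoma HepG2 cells, transiently transfected with cis-reporter constructs, were dosed 24 h; reporter mRNA read by RT-PCR and capillary electrophoresis.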

[7] = ATG_M_19_CIS: Attagene CIS-FACTORIAL HepG2 Assay for M19 Transcription Factor (Internal Marker) (AID 2282939); conditions: HepG2 Attagene CIS-FACTORIAL M19 internal marker reporter; actives raise or lower the signal
In short: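 Internal marker readout, fitted in both directions against DMSO, from HepG2 cells carrying transfected cis-element reporter constructs; RT-PCR and capillary electrophoresis of reporter mRNA after 24 h exposure.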

[8] = ATG_Ets_CIS: Attagene CIS-FACTORIAL HepG2 Assay for human Erythroblast Transformation Specific (ETS) (AID 2282941); conditions: HepG2 ETS cis-reporter transcription, actives raise or lower the signal
In short: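 HepG2 cells transiently transfected with cis-promoter reporter transcription units were dosed for 24 h; reporter mRNA was measured by RT-PCR, 6-FAM primer extension, HpaI digestion and capillary electrophoresis, with bidirectional fitting against DMSO baseline.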

[9] = target: Hepatocyte nuclear factor 3-beta (Homo sapiens) (UniProt Q9Y261); experiment: ATG_FoxA2_CIS: Attagene CIS-FACTORIAL HepG2 Assay for human Forkhead box A2 (FOXA2) (AID 2282942); conditions: HepG2 cis-reporter transcription factor activity, 24 h; actives raise or lower the signal
Hepatocyte nuclear factor 3-beta (Homo sapiens), sequence (Q9Y261 whole entry, looked up): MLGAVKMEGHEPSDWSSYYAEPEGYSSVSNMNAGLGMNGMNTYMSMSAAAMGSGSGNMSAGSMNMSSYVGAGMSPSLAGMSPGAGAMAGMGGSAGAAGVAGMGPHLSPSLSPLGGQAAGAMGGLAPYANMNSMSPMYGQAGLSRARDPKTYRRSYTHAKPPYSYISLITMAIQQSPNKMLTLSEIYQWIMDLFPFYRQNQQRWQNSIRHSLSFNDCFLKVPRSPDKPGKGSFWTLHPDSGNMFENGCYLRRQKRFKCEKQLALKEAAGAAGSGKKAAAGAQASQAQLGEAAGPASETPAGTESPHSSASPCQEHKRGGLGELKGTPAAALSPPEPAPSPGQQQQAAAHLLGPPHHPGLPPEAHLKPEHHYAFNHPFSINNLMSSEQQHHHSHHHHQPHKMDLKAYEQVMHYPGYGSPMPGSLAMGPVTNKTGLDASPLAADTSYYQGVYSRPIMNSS
In short: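 Multiplexed cis-element reporter assay in transiently transfected HepG2. Twenty-four hours post-dosing, RNA was reverse-transcribed, amplified, FAM-labelled, HpaI-digested and separated by CE. Activity gain or loss relative to DMSO.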

[10] = ATG_FoxO_CIS: Attagene CIS-FACTORIAL HepG2 Assay for human Forkhead box O (FoxO) (AID 2282943); conditions: HepG2 Attagene cis-reporter, FoxO element, mRNA; actives raise or lower the signal
In short: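 Human hepatoma HepG2 cells carry transiently introduced reporter transcription units controlled by cis promoter elements. Chemical treatment lasted 24 h, and mRNA signal was compared with DMSO.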

[11] = ATG_GATA_CIS: Attagene CIS-FACTORIAL HepG2 Assay for human GATA Binding Protein (AID 2282944); conditions: HepG2 GATA cis-element reporter, Attagene multiplex mRNA; actives raise or lower the signal
In short: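 Reporter transcripts from a GATA cis-regulated unit, among multiplexed reporters in transfected HepG2 cells, were measured by RT-PCR with capillary electrophoresis after 24 h dosing. Induction or loss scored relative to DMSO.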

[12] = ATG_M_32_CIS: Attagene CIS-FACTORIAL HepG2 Assay for M32 Transcription Factor (Internal Marker) (AID 2282949); conditions: HepG2 Attagene cis-factorial M32 reporter, mRNA; actives raise or lower the signal;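 also: background control marker of the multiplexed CIS panel rather than a real target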
In short: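 Internal background marker read-out: RT-PCR/capillary electrophoresis fluorescence of reporter transcripts from transiently transfected HepG2 cells after 24 h chemical exposure. Activity fitted bidirectionally relative to DMSO negative control.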

[13] = ATG_PXRE_CIS: Attagene CIS-FACTORIAL HepG2 Assay for human Pregnane X Receptor Element (PXRE) (AID 2282957); conditions: HepG2 Attagene CIS-FACTORIAL PXRE reporter, mRNA; actives raise or lower the signal
In short: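 HepG2 cells transiently transfected with cis-regulated multiple reporter transcription units; endogenous factor activity measured as reporter mRNA 24 h after dosing. RT-PCR, fluorescent primer extension, HpaI digestion, capillary electrophoresis; bidirectional fit versus DMSO baseline.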

[14] = ATG_Sox_CIS: Attagene CIS-FACTORIAL HepG2 Assay for human SRY-box transcription factor (SOX) (AID 2282960); conditions: HepG2 Attagene cis-factorial SOX reporter, mRNA; actives raise or lower the signal
In short: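 Fluorescence-labelled cDNA fragments from reporter transcripts, sized by CE, give the signal. Cells: HepG2, transiently transfected with cis-regulated reporter units. Exposure 24 h; DMSO negative control; bidirectional curve fitting.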

[15] = target: Transcription factor Sp1 (Homo sapiens) (UniProt P08047); experiment: ATG_Sp1_CIS: Attagene CIS-FACTORIAL HepG2 Assay for human Specificity Protein 1 (Sp1) (AID 2282961); conditions: HepG2 Sp1 cis-reporter transcription, actives raise or lower the signal
Transcription factor Sp1 (Homo sapiens), sequence (P08047 whole entry, looked up): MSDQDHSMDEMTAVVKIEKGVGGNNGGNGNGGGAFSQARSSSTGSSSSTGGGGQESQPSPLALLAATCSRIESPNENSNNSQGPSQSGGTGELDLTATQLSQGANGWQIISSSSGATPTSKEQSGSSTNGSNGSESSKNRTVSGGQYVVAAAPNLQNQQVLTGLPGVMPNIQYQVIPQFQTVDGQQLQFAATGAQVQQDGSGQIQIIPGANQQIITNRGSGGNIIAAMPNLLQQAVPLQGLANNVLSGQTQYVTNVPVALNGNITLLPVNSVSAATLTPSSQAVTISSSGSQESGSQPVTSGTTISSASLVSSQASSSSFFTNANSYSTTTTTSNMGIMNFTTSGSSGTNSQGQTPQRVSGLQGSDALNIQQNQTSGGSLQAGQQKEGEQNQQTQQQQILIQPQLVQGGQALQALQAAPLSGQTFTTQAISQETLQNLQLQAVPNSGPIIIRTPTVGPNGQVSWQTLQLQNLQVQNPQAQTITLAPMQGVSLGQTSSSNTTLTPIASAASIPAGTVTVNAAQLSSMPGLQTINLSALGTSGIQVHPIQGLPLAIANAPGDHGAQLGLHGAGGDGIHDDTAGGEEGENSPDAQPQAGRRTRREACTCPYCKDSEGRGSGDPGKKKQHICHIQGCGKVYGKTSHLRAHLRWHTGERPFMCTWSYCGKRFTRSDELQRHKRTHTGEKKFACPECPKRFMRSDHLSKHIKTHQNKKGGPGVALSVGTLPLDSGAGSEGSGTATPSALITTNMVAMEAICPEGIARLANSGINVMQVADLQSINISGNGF
In short: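 Chemicals are dosed onto HepG2 cells transfected with multiple cis-promoter reporter constructs, and after 24 h reporter RNA is reverse-transcribed, PCR-amplified and resolved by capillary electrophoresis for fluorescence quantitation; activity is scored up or down against DMSO.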

[16] = ATG_SREBP_CIS: Attagene CIS-FACTORIAL HepG2 Assay for human Sterol Regulatory Element Binding (SREBP) (AID 2282962); conditions: HepG2 Attagene cis-factorial SREBP reporter, mRNA; actives raise or lower the signal
In short: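 HepG2 cells transiently transfected with multiplexed cis-element reporter units report endogenous transcription factor activity. After 24 h of chemical exposure, reporter mRNA was quantified by RT-PCR, 6-FAM labelling, HpaI digestion and capillary electrophoresis; bidirectional fits used DMSO as baseline.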

[17] = target: Signal transducer and activator of transcription 3 (Homo sapiens) (UniProt P40763); experiment: ATG_STAT3_CIS: Attagene CIS-FACTORIAL HepG2 Assay for human Signal Transducer and Activator of Transcription 3 (STAT3) (AID 2282963); conditions: HepG2, Attagene cis-factorial STAT3 reporter transcription; actives raise or lower the signal
Signal transducer and activator of transcription 3 (Homo sapiens), sequence (P40763 whole entry, looked up): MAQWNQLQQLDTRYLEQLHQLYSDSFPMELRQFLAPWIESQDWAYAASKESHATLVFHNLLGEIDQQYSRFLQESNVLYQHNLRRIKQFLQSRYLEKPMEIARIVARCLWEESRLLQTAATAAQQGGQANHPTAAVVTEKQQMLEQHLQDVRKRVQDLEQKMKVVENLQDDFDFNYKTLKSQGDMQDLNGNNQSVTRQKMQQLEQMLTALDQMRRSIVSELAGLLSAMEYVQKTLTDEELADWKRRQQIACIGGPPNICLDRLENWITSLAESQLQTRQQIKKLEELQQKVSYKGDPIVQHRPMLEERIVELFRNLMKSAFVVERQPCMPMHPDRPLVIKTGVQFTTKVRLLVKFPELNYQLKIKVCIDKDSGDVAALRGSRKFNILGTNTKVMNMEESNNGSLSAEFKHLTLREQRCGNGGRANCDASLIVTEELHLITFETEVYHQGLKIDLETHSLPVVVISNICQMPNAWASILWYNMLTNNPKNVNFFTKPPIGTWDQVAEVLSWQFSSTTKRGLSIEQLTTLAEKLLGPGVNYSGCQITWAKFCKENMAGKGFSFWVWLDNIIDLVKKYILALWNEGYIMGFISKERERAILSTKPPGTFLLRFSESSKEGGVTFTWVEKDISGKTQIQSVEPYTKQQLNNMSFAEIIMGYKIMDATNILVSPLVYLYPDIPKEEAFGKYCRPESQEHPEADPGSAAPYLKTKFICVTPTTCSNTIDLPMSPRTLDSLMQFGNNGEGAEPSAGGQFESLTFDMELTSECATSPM
In short: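 After a 24 h compound incubation, total RNA from MRTU-transfected HepG2 cells was converted to cDNA and reporter sequences PCR-amplified, labelled and profiled by capillary electrophoresis. Gain and loss of signal were referenced to DMSO.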

[18] = ATG_TA_CIS: Attagene CIS-FACTORIAL HepG2 Assay for human TA Basal Promoter (AID 2282964); conditions: HepG2 Attagene CIS-factorial TA basal promoter reporter; actives raise or lower the signal
In short: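 Background-control readout: TA basal promoter reporter mRNA, fitted in both directions relative to DMSO. Measured by RT-PCR and capillary electrophoresis 24 hours after treating HepG2 human liver cells transiently carrying multiplexed cis-regulated reporter constructs.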

[19] = ATG_TCF_b_cat_CIS: Attagene CIS-FACTORIAL HepG2 Assay for human T-Cell-Factor with beta-catenin (TCF/b-cat) (AID 2282965); conditions: HepG2 TCF/beta-catenin cis-reporter transcription, actives raise or lower the signal
In short: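 Measured: reporter mRNA in HepG2 transiently transfected with cis-promoter reporter units, 24 h after chemical addition. Fitting was bidirectional, DMSO as negative control.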

[20] = ATG_TGFb_CIS: Attagene CIS-FACTORIAL HepG2 Assay for human Transforming Growth Factor (TGF) (AID 2282967); conditions: HepG2 Attagene CIS TGFb reporter, mRNA transcription; actives raise or lower the signal
In short: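 Endogenous TGFB1-linked transcription factor activity read as reporter mRNA via RT-PCR and capillary electrophoresis, 24 h after dosing transiently transfected HepG2 cells. Gain or loss of signal fitted relative to DMSO.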

Measured: AC50

C=COCCCl
inactive: all assays above

C=C(Cl)Cl
active: [13] 50.8 µM
inactive: all other assays above

Cc1ccc(N(SC(F)(Cl)Cl)S(=O)(=O)N(C)C)cc1
active: [2] 15.2 µM | [14] 18.5 µM | [15] 18.8 µM | [19] 16.6 µM
inactive: all other assays above

O=CNC(N1CCN(C(NC=O)C(Cl)(Cl)Cl)CC1)C(Cl)(Cl)Cl (stereo not given)
active: [13] 7.22 µM
inactive: all other assays above

N#CC(c1ccccc1)c1ccccc1
active: [13] 11.1 µM
inactive: all other assays above

CSc1nc(N=[N+]=[N-])nc(NC(C)C)n1
active: [13] 27.2 µM
inactive: all other assays above

COc1cc(OC)nc(Oc2cccc(Oc3nc(OC)cc(OC)n3)c2C(=O)O)n1
active: [13] 56 µM
inactive: all other assays above

Cc1ncc(C[n+]2csc(CCO)c2C)c(N)n1
inactive: all assays above

CC(=O)C=Cc1ccccc1
active: [3] 143 µM | [4] 74.5 µM | [8] 100 µM | [10] 100 µM | [13] 26 µM | [14] 164 µM
inactive: all other assays above

CCNCC
inactive: all assays above

CNC(=N[N+](=O)[O-])NCC1CCOC1 (stereo not given)
inactive: all assays above

N#Cc1cc(I)c(O)c(I)c1
active: [15] 100 µM
inactive: all other assays above

CC(Cc1ccc(C(C)(C)C)cc1)CN1C[C@@H](C)O[C@@H](C)C1 (stereo not given in full)
active: [4] 50.3 µM | [13] 4.18 µM | [14] 24.7 µM
inactive: all other assays above

CC(C)CCCCCCCOC(=O)c1ccccc1C(=O)OCCCCCCCC(C)C
active: [13] 1.19 µM
inactive: all other assays above
